Here are results for 45 compounds from PubChem BioAssay AID1745847 (National Center for Advancing Translational Sciences (NCATS), 2022).

Out of some 2,100 compounds screened, about 670 (32%) were called active. About 50% were inconclusive and are not listed. Calls follow the shape of the dose curve; as a rule, active = well fitted inhibition curve with a large enough effect; inconclusive = small, poorly fitted or top-dose-only effect; inactive = no such curve, though single readings can be large or run the other way. The list shows a part of the results.
% is scaled to controls: 0 for no effect and ±100 for the full control effect; potency is read from the fitted curve at half-maximal effect.

This test in a line: CMV-Luciferase Counterscreen for Inhibitors of ATXN expression. Also: nearly all actives have a fitted effect of over 55% in size. The conditions noted are these: HEK-293 CMV-luciferase reporter, luminescence, 24 h; series mostly up to 57.5 µM. The text has this: PI: Daniel Scoles Ph.D. University of Utah School of Medicine, Salt Lake City, Utah MLPCN Grant: NS073009 Spinocerebellar ataxia type 2 (SCA2) is a multisystem neurodegenerative disease caused by a dominantly acting mutation leading to expansion of a polyQ domain in the ataxin-2 protein (ATXN2). SCA2 patients develop progressive ataxia and later lose function in other neuronal systems. Prominent parkinsonian signs develop in some patients. Like many neurodegenerative disorders, no symptomatic or disease-modifying treatments are known. The primary objective of the proposed research is to identify compounds inhibiting ATXN2 expression and to test them for efficacy in SCA2 mouse models. We have developed a cell-based assay paired with an in vivo mouse model using identical luciferase expression constructs. This approach takes advantage of an ATXN2-luciferase transgene, with the luciferase gene flanked by the upstream and downstream portions of the ATXN2 gene. Here we describe a 5-7 dose quantitative high thoroughput screen (qHTS) for compounds lowering ATXN2 expression. We screened the NIH Molecular Libraries Small Molecule Repository (MLSMR) and NCGC's mechanistically annotated (MIPE) and drug repurposing (NPC) collections of compounds for lowering expression of an ATXN2-luciferase reporter in HEK-293 cells. The assay is a multiplexed cell viability assay to ensure target reduction in the absence of cytotoxicity. Secondary qHTS assays included a CMV-luciferase reporter expressed in HEK-293 cells as well as a biochemical assay using recombinant luciferase to detect inhibitors of the reporter enzyme. Compounds that inhibit ATXN2 expression but is not cytotoxic were selected for confirmatory and secondary screens.
PROTOCOL TABLE (as described by Inglese J, Shamu CE and Guy RK. 2007) SEQUENCE No. (e.g., 1, 2, 3, etc.); PARAMETER (e.g., Cells, Incubation, Reagent, etc.); VALUE; DESCRIPTION. 1; Cells; 4 uL; white, solid bottom, 1536-well Greiner assay plate. 2; Incubation; 2 hr; 37 degree C in 5% humidified CO2. 3; Compounds; 23 nL; Kalypsis pintool (Wako USA) equipped with a 1536-well pin head. 4; Incubation; 24 hr; 37 degree C in 5% humidfified CO2. 5; Reagent; 1 uL; Gly-Phe-7-Amino-4-trifluoromethylcoumarin. 6; Incubation; 30 min; 37 degree C in 5% humidfified CO2. 7; Detection; Fluorescence; Viewlux plate reader (PerkinElmer). 8; Reagent; 3 uL; SteadyGlo luciferase solution (Promega). 9; Incubation; 5 min; room temperature. 10; Detection; Luminescence; ViewLux plate reader (PerkinElmer). NOTES (numbers refer to Sequence numbers above) 1. HEK-293 cells expressing CMV-luciferase reporter (designated as SC cells) were suspended in phenol-red free DMEM and dispensed in assay plates using a Multidrop Combi dispenser (Thermo Fisher Scientific). 2. Assay plates were incubated. Evaporation was prevented by covering assay plates with metal lids containing holes to allow gas diffusion. 3. Compounds were added in a dose response manner with the final concentrations of 57, 11.4, 2.28, 0.46, 0.091, 0.018, 0.0037 uM. Vehicle-only plates, with DMSO being pin-transferred to columns 5-48, were inserted uniformly at the beginning and the end of each library to monitor and record any shifts in assay performance. 5. 125 uM Gly-Phe-7-Amino-4-trifluoromethylcoumarin (MP Biomedicals) working concentration was used at a final concentration of 25 uM. 7. To assess cell viability; the assay plates were read using the ViewLux high-throughput CCD imager (PerkinElmer), wherein single end-point fluorescence measurement was acquired (excitation 405/10; emission 540/25 nm). 8. Detection reagent SteadyGlo Luciferase (Promega) was added to the assay plate. 10. Luminescence is then measured on the ViewLux imager equipped with a clear emission filter using a 2 sec exposure. […]
A general note: A counterscreen serves to expose hits that act by an unwanted route or on another target.
With `COC(=O)c1ccc(N2CCOCC2)c(NC(=O)Nc2cccc(OC)c2)c1`, the activity change, negative = inhibition was 2.86% [at 11.4 µM] (inactive).

Regarding `S=C(Nc1ccccc1)Nc1ccc(OCc2ccc(Cl)cc2Cl)cc1`, the Potency is 3.55 µM (active).

In the case of `COc1ccc2nc(C)cc(SCC(=O)N/N=C/c3ccc(O)cc3O)c2c1`, the Potency is 11.2 µM (active).

As for `CN(Cc1cnc2nc(N)nc(N)c2n1)c1ccc(C(=O)N[C@@H](CCC(=O)O)C(=O)O)cc1`, the Potency is 0.0063 µM (active).

As for `O=C(CSc1n[nH]c(-c2ccccn2)n1)Nc1ccccc1`, the Potency is 7.94 µM (active).

Turning to `COc1cc(C#Cc2c(-c3cncn3C)n(C)c3ccc(-c4cnc(OC)nc4)cc23)cc(OC)c1`, the Potency is 3.55 µM (active).

For `O=[N+]([O-])c1ccc(/C=N/N=C/c2ccc([N+](=O)[O-])o2)o1`, the Potency was 14.1 µM (active).

With `CC(C)CCn1c(N)c(S(=O)(=O)c2cccs2)c2nc3ccccc3nc21`, the Potency is 3.16 µM (active).

In the case of `O=C(Nc1ccc2oc(=O)ccc2c1)c1ccc(-c2cccc(Cl)c2)o1`, the Potency entry is “inactive”.

For `COC(=O)C1=C(C)N(Cc2ccccc2)C(=NCCc2cccnc2)N[C@H]1c1ccc(Br)cc1`, the Potency is 28.2 µM (active).

`CCn1c2ccccc2c2cc(NC(=O)COC(=O)c3ccccc3F)ccc21`: the activity change, negative = inhibition was 9.52% [at 11.4 µM] (inactive).

Regarding `COc1ccc(C(=O)N/N=C/c2cc(Br)ccc2O)cc1OC`, the Potency was 2.51 µM (active).

Consider `Cc1ccc(C)c(N2CCN(C(=O)C34CC5CC(C3)CC(n3nnc(C)n3)(C5)C4)CC2)c1`, for which the Potency is 11.2 µM (active).

On to `O=S(=O)(c1ccccc1)N1CCN(c2ccnc3cc(Cl)ccc23)CC1`, for which the Potency was 22.4 µM (active).

As for `O=c1nc(N/N=C/c2ccccn2)cn[nH]1`, the Potency is 14.1 µM (active).

For the compound `O=C1/C(=C/c2ccc([N+](=O)[O-])cc2)C=C(c2ccccc2)N1c1ccc(O)cc1`, the Potency is 3.98 µM (active).

Turning to `Cn1c(-[n+]2c(-c3ccccc3)cc(-c3ccccc3)cc2-c2ccccc2)nc2c([N+](=O)[O-])cccc21`, the activity change, negative = inhibition is 0.1% [at 11.4 µM] (inactive).

For the compound `O=c1[nH]c(=O)n(C2C[C@H](O)[C@@H](CO)O2)cc1C(F)(F)F` (stereo not given in full), the Potency is 2.82 µM (active).

Regarding `O=C(NCc1ccccc1)C1=C[C@@H](c2csc3ccccc23)C[C@@H](OCCCCO)O1`, the Potency is 3.55 µM (active).

As for `CC1CCCCC1NC(=O)/C(C#N)=C/C=C/c1ccccc1[N+](=O)[O-]` (stereo not given), the Potency was 3.55 µM (active).

As to `CCc1ccc(CNC(=O)C2CCN(c3nnc(C)c4c(C)n(-c5ccc(C)cc5)nc34)CC2)cc1`, the Potency result was “inactive”.

Turning to `COc1cccc(C(NC(C)=O)c2ccc3cccnc3c2O)c1` (stereo not given), the Potency is 2.82 µM (active).

As for `COc1cccc(C(=O)c2sc(NC(C)C)nc2N)c1`, the activity change, negative = inhibition is 267% [at 11.4 µM] (inactive).

With `Nc1nc(NCCc2ccccc2)nc(NCc2ccccc2)c1[N+](=O)[O-]`, the Potency entry was “inactive”.

For `COc1ccc(N(C)S(=O)(=O)c2ccc(Cl)c(C(=O)NCCc3ccc(Cl)cc3)c2)cc1`, the Potency is 14.1 µM (active).

For `CCc1nc2ccc(C(=O)Nc3cccc(NS(C)(=O)=O)c3)cn2c1N(CC)Cc1cccc(Br)c1`, the Potency was 31.6 µM (active).

Regarding `N=c1c2c(n(Cc3ccc(Br)cc3)c3c1CCC3)CCCC2`, the Potency is 0.501 µM (active).

In the case of `COc1ccccc1-c1cc2nc(-c3ccccc3)cc(N3CCN(C(=O)c4ccco4)CC3)n2n1`, the Potency is 7.94 µM (active).

Turning to `O=c1c2ccc(Cl)cc2nc(-c2ccc([N+](=O)[O-])cc2)n1O`, the Potency is 7.94 µM (active).

For `CCCCC(=O)NC(c1ccc(Cl)cc1Cl)c1ccc2cccnc2c1O` (stereo not given), the Potency is 0.794 µM (active).

With `O=C(Nc1nccs1)c1cccc(N2C(=O)c3cccc4c([N+](=O)[O-])ccc(c34)C2=O)c1`, the Potency result was “inactive”.

For `Cn1cccc1/C=N/N1CCN(Cc2ccccc2Cl)CC1`, the Potency entry is “inactive”.

In the case of `Cn1nnnc1Sc1ncnc2scc(-c3cccs3)c12`, the Potency was 11.2 µM (active).

For the compound `O=C(N/N=C/c1cc(Br)cc(Br)c1O)c1ccncc1`, the Potency is 3.98 µM (active).

As for `Cc1cccc(N(CC(O)CON=C2c3ccccc3-c3ccccc32)S(C)(=O)=O)c1` (stereo not given), the Potency is 25.1 µM (active).

Turning to `COc1ccc(/C=C/C(=O)Nc2ccc(C)c(S(=O)(=O)N3CCOCC3)c2)cc1`, the Potency is 10 µM (active).

Regarding `O=C(CC1NCCc2ccccc21)Nc1ccc(Cl)cc1` (stereo not given), the activity change, negative = inhibition was 5.88% [at 11.4 µM] (inactive).

As to `Cc1nn(C)c(C)c1NC(=O)CSc1nc(Cc2ccccc2)nc2c1cnn2-c1ccccc1`, the activity change, negative = inhibition is -7.1% [at 11.4 µM] (inactive).

For the compound `O=C(Nc1nc(-c2ccccc2)cs1)c1ccccc1NS(=O)(=O)c1ccc(F)cc1`, the Potency was 1 µM (active).

Turning to `CCN1CCN(c2ccc(S(=O)(=O)N3CCCCC3)cc2NC(=O)c2ccc([N+](=O)[O-])s2)CC1`, the Potency was 3.16 µM (active).

As for `Cn1nccc1C(=O)N1CCCC(C(=O)c2cccc3ccccc23)C1` (stereo not given), the Potency result is “inactive”.

For `Cc1nc2ccc(NC(=O)c3cccc(S(=O)(=O)N(C)c4ccccc4)c3)cc2s1`, the Potency is 3.55 µM (active).

In the case of `CC(C)[C@@H]1CC[C@@H](C)C[C@H]1OC(=O)C[n+]1cc(-c2ccc(Cl)cc2)n2c1CCCCC2`, the Potency is 14.1 µM (active).

As for `C(=NN1CCCCCC1)c1ccc2ccccc2n1`, the Potency was 15.8 µM (active).

Turning to `Cc1ccsc1/C=C/C1=Cc2c(sc(NC(=O)CSc3n[nH]c(N)n3)c2C#N)C(C)(C)C1`, the Potency result was “inactive”.
